Data: PubChem BioAssay AID1159580 (chemical genetic matrix, 2015)
“And” between values parts separate entries of the source, which are not always exact repeats. Equal entries are not always repeated. About 2,000 (36%) of roughly 5,500 compounds were called active. Another 18% or so got no clear call; they are omitted. Rule as the data show it: active = normalized growth mostly below about 0.91 (no sharp cut-off); inconclusive = no clear call, values can overlap the other calls; inactive = mostly above about 0.92. The list shows a part of the results.

Assay: chemical genetic growth profiling, strain panel (AID 1159580);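 also: tested at 20 µM; growth read once vehicle control cultures reached saturation at 30 °C; 1 = growth at the plate median or of vehicle wells; lower values mean less growth of the strain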
Settings: S. cerevisiae deletion strains, growth OD

Measured: normalized growth

Cc1ncc([N+](=O)[O-])n1CCO
inactive: locus YAL013W, strain DEP1, hits give low values 0.989 | locus YAL021C, strain ccr4, hits give low values 0.983 | locus YAL026C, strain drs2, hits give low values 1 | locus YAL030W, strain snc1, hits give low values 0.971 | locus YBL061C, strain skt5, hits give low values 0.98 | locus YBR009C, strain hhf1, hits give low values 1.01 | locus YBR021W, strain FUR4, hits give low values 0.998 | locus YBR023C, strain chs3, hits give low values 0.976 | locus YBR171W, strain sec66, hits give low values 0.982 | locus YBR229C, strain ROT2, hits give low values 0.944 | locus YBR231C, strain swc5, hits give low values 0.999 | locus YBR279W, strain paf1, hits give low values 0.975 | locus YCL011C, strain gbp2, hits give low values 0.945 | locus YCL016C, strain dcc1, hits give low values 0.968 | locus YCL029C, strain bik1, hits give low values 0.986 | locus YCL061C, strain MRC1, hits give low values 0.992 | locus YCL069W, strain vba3, hits give low values 0.985 | locus YCR088W, strain abp1, hits give low values 0.974 | locus YDL005C, strain med2, hits give low values 0.968 | locus YDL035C, strain GPR1, hits give low values 0.967 | locus YDL040C, strain nat1, hits give low values 0.98 | locus YDL074C, strain BRE1, hits give low values 1.02 | locus YDL101C, strain DUN1, hits give low values 0.977 | locus YDL134C, strain PPH21, hits give low values 0.978 | locus YDL185W, strain tfp1, hits give low values 0.983 | locus YDL192W, strain arf1, hits give low values 0.978 | locus YDR001C, strain nth1, hits give low values 0.965 | locus YDR069C, strain doa4, hits give low values 0.981 | locus YDR101C, strain arx1, hits give low values 1.01 | locus YDR137W, strain rgp1, hits give low values 0.967 | locus YDR150W, strain NUM1, hits give low values 0.956 | locus YDR159W, strain sac3, hits give low values 1.02 | locus YDR162C, strain NBP2, hits give low values 0.968 | locus YDR195W, strain ref2 0.982 | locus YDR297W, strain sur2, hits give low values 0.974 | locus YDR318W, strain mcm21, hits give low values 0.999 | locus YDR334W, strain swr1, hits give low values 0.941 | locus YDR335W, strain msn5, hits give low values 0.971 | locus YDR388W, hits give low values 0.997 | locus YDR392W, strain spt3, hits give low values 0.956 | locus YDR502C, strain sam2, hits give low values 0.98 | locus YEL003W, strain gim4, hits give low values 0.989 | locus YEL037C, strain rad23, hits give low values 0.976 | locus YEL061C, strain CIN8 (second series), hits give low values 0.975 | locus YEL061C, strain CIN8, hits give low values 0.979 | locus YER015W, strain faa2, hits give low values 0.982 | locus YER016W, strain bim1, hits give low values 0.984 | locus YER110C, hits give low values 0.965 | locus YER111C, strain swi4, hits give low values 0.981 | locus YER155C, strain BEM2 (second series), hits give low values 1.03 | locus YER155C, strain BEM2, hits give low values 1.01 | locus YER167W, strain BCK2, hits give low values 0.988 | locus YFR010W, strain ubp6, hits give low values 0.981 | locus YGL078C, strain dbp3, hits give low values 0.973 | locus YGL086W, strain mad1, hits give low values 0.982 | locus YGL167C, strain pmr1, hits give low values 0.984 | locus YGL173C, strain kem1, hits give low values 0.981 | locus YGL227W, strain vid30, hits give low values 0.981 | locus YGL240W, strain doc1, hits give low values 0.993 | locus YGL248W, strain PDE1, hits give low values 0.976 | locus YGL253W, strain hxk2, hits give low values 0.977 | locus YGR078C, strain PAC10, hits give low values 0.98 | locus YGR135W, strain pre9, hits give low values 0.991 | locus YGR229C, strain SMI1, hits give low values 0.998 | locus YGR252W, strain gcn5, hits give low values 0.904 | locus YHR013C, strain ard1, hits give low values 0.948 | locus YHR027C, strain rpn1, hits give low values 0.962 | locus YHR030C, strain SLT2, hits give low values 0.985 and 1.07 | locus YHR079C, strain IRE1 (second series), hits give low values 1.01 | locus YHR079C, strain IRE1, hits give low values 1.05 | locus YHR094C, strain hxt1, hits give low values 0.99 | locus YHR129C, strain ARP1, hits give low values 0.994 | locus YHR142W, strain chs7, hits give low values 0.933 | locus YHR200W, strain rpn10, hits give low values 0.997 | locus YIL066C, strain RNR3, hits give low values 0.97 | locus YIL073C, strain SPO22, hits give low values 1.01 | locus YIL125W, strain kgd1, hits give low values 0.989 | locus YIR030C, strain dcg1, hits give low values 0.983 | locus YJL092W, strain hpr5, hits give low values 0.985 | locus YJL095W, strain BCK1 (second series), hits give low values 0.98 | locus YJL095W, strain BCK1, hits give low values 1.02 and 1.04 | locus YJL115W, strain asf1, hits give low values 0.958 | locus YJL129C, strain trk1, hits give low values 0.968 | locus YJL134W, strain LCB3, hits give low values 0.978 | locus YJL154C, strain vps35, hits give low values 0.963 | locus YJL164C, strain tpk1, hits give low values 0.996 | locus YJL166W, strain qcr8, hits give low values 0.96 | locus YJL168C, strain set2, hits give low values 0.993 | locus YJL187C, strain SWE1 (second series), hits give low values 0.985 | locus YJL187C, strain SWE1, hits give low values 0.981 | locus YJR043C, strain POL32, hits give low values 1.02 | locus YJR066W, strain TOR1, hits give low values 1.01
